Compounds without any hit were thinned out: in the full panel of roughly 79,000, 15% have a hit. A number with no mark means an inactive call. Calls of active or inactive are those of the source. Rule as the data show it: active = growth inhibition above about 70%; inactive = the rest.
Key:
[1] = NCI Yeast Anticancer Drug Screen. Data for the rad50 strain (AID 155);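 also: 0% = growth of vehicle-only cultures of the same strain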; conditions: S. cerevisiae rad50 strain growth inhibition, stronger effect = higher value
Procedure, shortened: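 Inhibition values express reduced yeast growth in compound-treated cultures relative to vehicle-treated controls.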

[2] = NCI Yeast Anticancer Drug Screen. Data for the mec2-1 strain (AID 157); conditions: S. cerevisiae mec2-1 strain, stronger effect = higher value
Procedure, shortened: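 Using mec2-1 yeast: add compound, measure growth, express inhibition versus vehicle-treated cultures.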

[3] = NCI Yeast Anticancer Drug Screen. Data for the sgs1 mgt1 strain (AID 161);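 also: 0% = growth of cultures given vehicle only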; conditions: S. cerevisiae sgs1 mgt1 strain, stronger effect = higher value
Procedure, shortened: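 Percent growth inhibition was derived by comparing compound-exposed mutant yeast with vehicle-exposed cultures. The strain carries alterations in DNA damage repair.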

[4] = NCI Yeast Anticancer Drug Screen. Data for the cln2 rad14 strain (AID 165);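 also: 0% = growth equal to vehicle treated cultures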; conditions: S. cerevisiae cln2 rad14 strain, stronger effect = higher value
Procedure, shortened: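 Yeast strain cln2 rad14, bearing defects in cell cycle control and DNA repair, serves as the test system; values reflect growth inhibition compared with vehicle.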

[5] = NCI Yeast Anticancer Drug Screen. Data for the bub3 strain (AID 167); conditions: S. cerevisiae bub3 mutant strain, stronger effect = higher value
Procedure, shortened: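 Steps: expose the mutant yeast strain to compound; grow alongside vehicle-treated cultures; measure growth; express inhibition against the vehicle cultures.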

[6] = NCI Yeast Anticancer Drug Screen. Data for the mlh1 rad18 strain (AID 175); conditions: S. cerevisiae mlh1 rad18 strain growth inhibition, stronger effect = higher value
Procedure, shortened: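 Steps: expose repair-defective yeast to compound; measure growth; express inhibition against vehicle-treated controls.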

[7] = at 5.0 µM (retest, dose inferred, filed as 0.5)
[8] = at 50.0 µM (retest, dose inferred, filed as 5.0)

Row | SMILES | growth inhibition [1, 7] | growth inhibition [1, 8] | growth inhibition ([1]; at 50.0 µM) | growth inhibition [2, 7] | growth inhibition [2, 8] | growth inhibition ([2]; at 50.0 µM) | growth inhibition [3, 7] [%] | growth inhibition [3, 8] | growth inhibition ([3]; at 50.0 µM) | growth inhibition [4, 7] [%] | growth inhibition [4, 8] | growth inhibition ([4]; at 50.0 µM) | growth inhibition [5, 7] | growth inhibition [5, 8] | growth inhibition ([5]; at 50.0 µM) | growth inhibition [6, 7] | growth inhibition [6, 8] | growth inhibition ([6]; at 50.0 µM)
1 | CCOC(=O)c1nnc2cc(-c3ccccc3)nn2c1-c1ccccc1 | 65% | 85% (active) | 51.1% | 35% | 66% | 21.8% | 48 | 80% (active) | 75.2% (active) | 25 | 38% | 41.4% | 45% | 70% (active) | 65.9% | 61% | 90% (active) | 38.6%
2 | CN1C(=O)C(C2C(=O)N(C)C(=O)N(C)C2=O)C(=O)N(C)C1=O | 13% | -3% | 2.95% | 2% | 0% | 0.9% | 0 | -11% | 12.2% | 2 | 4% | 39.4% | 0% | -2% | -2.2% | 1% | -2% | 8.55%
3 | O=C(O)c1ccccc1SC(Sc1ccccc1C(=O)O)c1cccc(Cl)c1 | 8% | 92% (active) | 88% (active) | 7% | 97% (active) | 80% (active) | 22 | 99% (active) | 97% (active) | -1 | 87% (active) | 90% (active) | 9% | 97% (active) | 81.5% (active) | 15% | 97% (active) | 98% (active)
4 | CCc1nc(N)nc(N)c1-c1ccc(N2CCCCC2)c([N+](=O)[O-])c1 | 3% | 8% | 31.3% | 6% | 4% | 56.8% | 1 | 3% | 13.3% | -6 | 6% | 72.2% (active) | -1% | -2% | 91.7% (active) | -1% | 0% | 51%
5 | S=C1NC2=C(COC/C2=C\c2ccccc2Cl)C(c2ccccc2Cl)N1 (stereo not given) | 94% (active) | 94% (active) | 76.9% (active) | 47% | 96% (active) | 81.5% (active) | 55 | 97% (active) | 79.2% (active) | 53 | 96% (active) | 76.8% (active) | 58% | 96% (active) | 82% (active) | 92% (active) | 94% (active) | 81.3% (active)
6 | O=C(C[N+]1(CCc2ccccc2)CCOCC1)c1ccc(-c2ccccc2)cc1 | 2% | 52% | 79.3% (active) | 19% | 71% (active) | 92.5% (active) | -5 | 93% (active) | 96.7% (active) | -5 | 34% | 98.4% (active) | -2% | 66% | 92.8% (active) | 12% | 93% (active) | 98.2% (active)
7 | CCCCCCC(C)S(=O)(=O)c1ccc(C)cc1 (stereo not given) | 3% | 63% | 58.5% | 14% | 83% (active) | 84.7% (active) | 7 | 75% (active) | 59.7% | 5 | 13% | 5.1% | 0% | 50% | 17.1% | -3% | 47% | 51.2%
8 | [N-]=[N+]=CC(=O)C1(c2ccccc2)OC1c1ccccc1 (stereo not given) | -20% | 1% | 23.6% | 7% | 10% | 2.55% | -16 | -4% | 55.5% | -21 | -18% | 32.5% | -43% | -6% | -7.55% | -32% | -33% | 82.8% (active)
9 | C[n+]1c(/C=C/c2ccccc2Cl)sc2ccccc21 | 83% (active) | 96% (active) | 97.2% (active) | 99% (active) | 99% (active) | 94.2% (active) | 52 | 88% (active) | 98.2% (active) | 59 | 92% (active) | 98.5% (active) | 98% (active) | 98% (active) | 89.5% (active) | 98% (active) | 98% (active) | 98.7% (active)
10 | CC(C)C(=O)c1ccc([N+](=O)[O-])o1 | 2% | 97% (active) | 98.8% (active) | 11% | 97% (active) | 99% (active) | 8 | 96% (active) | 97.7% (active) | -3 | 99% (active) | 97.3% (active) | 1% | 97% (active) | 99.1% (active) | 6% | 98% (active) | 98.5% (active)
